In PubChem BioAssay (Tox21) one finds Potency data, which are given here for 20 compounds.

Several values for one entry are separate records, joined by “and”; a condition that tells them apart may be missing. Identical values can stand only once. Records with an inconclusive call do not appear. Activity calls are given as the source filed them. Unless noted, calls follow the shape of the dose curve; as a rule, active = well fitted curve in the direction sought with a large enough effect in the repeat runs; inconclusive = weak or mixed curves; inactive = no such curve, though single readings can be large; an effect the other way counts as inactive or inconclusive.

A short description of assay [1]: qHTS assay to identify small molecule agonists of the RXR signaling pathway - cell viability counter screen (AID 1159529). Also: nearly all actives have a fitted effect of over 50% in size. Also: potency is read from the fitted curve at half-maximal effect. The gist of the method:
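RXR-alpha-UAS-bla HEK 293T cells in medium with 2% charcoal-stripped FBS were pre-incubated 5 hr, then compound-treated 16 hr at 37 C. Viability was read by CellTiter-Glo luminescence in the same wells as the beta-lactamase assay, with tetraoctyl ammonium bromide as positive control.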
(Quantitative high-throughput screening tests each substance at several concentrations.)

A short description of assay [2]: qHTS assay to identify small molecule antagonists of the retinoid acid receptor (RAR) signaling pathway - cell viability counter screen (AID 1159551). Also: nearly all actives have a fitted effect of over 35% in size. Also: potency is read from the fitted curve at half-maximal effect. An outline of the steps:
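Cytotoxicity counter screen: ATP content quantified by CellTiter-Glo luminescence in C3RL4 cells treated 6 hr at 37 C with compound and retinol (1 uM final). Cells plated at 1,000/well and cultured overnight before dosing.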

A short description of assay [3]: qHTS assay to identify small molecule antagonists of the retinoic acid receptor (RAR) signaling pathway (AID 1159552; also: nearly all actives have a fitted effect of over 50% in size; also: potency is read from the fitted curve at half-maximal effect). The gist of the method:
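Retinol signaling pathway inhibitors screened in C3RL4 RARE-luciferase reporter cells seeded overnight at 37 C, then compounds added with 1 uM (final) retinol as pathway substrate. After 6 hr at 37 C, luciferase luminescence read after 30 min at room temperature.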

Assay [4] can be described thus: qHTS assay to identify small molecule agonists of the retinoic acid receptor (RAR) signaling pathway (AID 1159553). Also: potency is read from the fitted curve at half-maximal effect. The following applies: C3RL4 RARE luciferase reporter, agonist, 6 h; activation: at 73.3 µM (top of the series) unless noted. An outline of the steps:
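Luminescence was measured 30 min after luciferase reagent addition at room temperature. Before that, C3RL4 reporter cells (1,000 per well, plated overnight) were treated with compound for 6 hr at 37 C and 5% CO2.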

Assay [5] can be described thus: qHTS assay to identify small molecule antagonists of the estrogen related receptor (ERR) signaling pathway from Tox21 library - cell viability counter screen (AID 1224834). Also: nearly all actives have a fitted effect of over 30% in size. Also: potency is read from the fitted curve at half-maximal effect. The gist of the method:
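CellTiter-Fluor fluorescence, read after 30 min at 37 C, measures viability of ERR cells. Cells plated at 2,000/well and incubated 6 h before pin-tool compound addition, then exposed 17.5 hours at 37 C.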

Assay [6] addresses Luciferin 4-monooxygenase (Photinus pyralis) (UniProt P08659). Nature of the assay: qHTS assay to identify small molecule inhibitors of firefly luciferase (AID 1224835). Also: nearly all actives have a fitted effect of over 25% in size. Also: potency is read from the fitted curve at half-maximal effect. An outline of the steps:
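Quantitative HTS format; KM concentrations of both substrates. Purified P. pyralis FLuc activity quantified from luminescence images.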

Assay [7] in a line: qHTS assay to identify small molecule agonists of the constitutive androstane receptor (CAR) signaling pathway - cell viability counter screen (AID 1224836). Also: nearly all actives have a fitted effect of over 45% in size. Also: potency is read from the fitted curve at half-maximal effect. The gist of the method:
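HepG2 cells stably carrying hCAR and a CYP2B6-2.2kb reporter; 15-concentration compounds plus PK11195 (final 0.75 uM), 23 hr at 37 C/5% CO2. Viability read by CellTiter-Fluor fluorescence.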

A short description of assay [8]: qHTS assay to identify small molecule antagonists of the constitutive androstane receptor (CAR) signaling pathway - cell viability counter screen (AID 1224837). Also: nearly all actives have a fitted effect of over 45% in size. Also: potency is read from the fitted curve at half-maximal effect. An outline of the steps:
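Cytotoxicity counter-screen: CellTiter-Fluor fluorescence after 23 h compound exposure (15-point qHTS) in double-stable HepG2-CYP2B6-hCAR cells, with 50 nM CITCO added.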

Assay [9] addresses Nuclear receptor subfamily 1 group I member 3 (Homo sapiens) (UniProt Q14994). Description: qHTS assay to identify small molecule antagonists of the constitutive androstane receptor (CAR) signaling pathway (AID 1224838).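 Also: HepG2 cells stably expressing hCAR with CYP2B6 luciferase reporter stimulated by CITCO; nearly all actives have a fitted effect of over 40% in size.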 Also: potency is read from the fitted curve at half-maximal effect. An outline of the steps:
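Antagonism measured as luciferase signal (ONE-Glo, 30 min, room temperature) in CAR-stimulated cells: HepG2-CYP2B6-hCAR double-stable line exposed 24 hr at 37 C to compound in a 15-point series plus 50 nM CITCO.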

For assay [10] the target is unchanged. Nature of the assay: qHTS assay to identify small molecule agonists of the constitutive androstane receptor (CAR) signaling pathway (AID 1224839). Also: nearly all actives have a fitted effect of over 15% in size. Also: potency is read from the fitted curve at half-maximal effect. The gist of the method: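 HepG2 cells stably co-transfected with hCAR and a CYP2B6-2.2kb luciferase reporter; compounds at 15 concentrations with 0.75 uM PK11195 present. After 24 hr at 37 C, luciferase read by ONE-Glo luminescence.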

A short description of assay [11]: qHTS assay to identify small molecule antagonists of the estrogen related receptor signaling pathway with the pleiotropic PPARgamma coactivator (PGC) from Tox21 10K library - cell viability counter screen (AID 1224840; active = well fitted cell-killing curve with a large enough effect in the repeat runs, not every such curve was filed as active; also: nearly all actives have a fitted effect of over 40% in size; also: potency is read from the fitted curve at half-maximal effect). The gist of the method: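 Counter-screen for cytotoxicity: after 17.5 h compound exposure at 37 C, CellTiter-Fluor reagent added to PGC/ERR cells for 30 min and fluorescence read. Cells were seeded at 2,000 per well 6 h before dosing.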

Assay [12] is described as follows: qHTS assay to identify small molecule antagonists of the estrogen related receptor signaling pathway with the pleiotropic PPARgamma coactivator (PGC) from Tox21 10K library (AID 1224841; call rule not given here; also: actives are mostly falling curves and most rising ones were filed inactive; nearly all actives have a fitted effect of over 50% in size; also: potency is read from the fitted curve at half-maximal effect). The gist of the method: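 Luminescence (One-Glo, 30 min at room temperature) after 18 h compound treatment at 37 C of PGC/ERR reporter cells plated at 2,000 cells/well and settled 6 h beforehand.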

Assay [13] addresses Thyrotropin receptor (Homo sapiens) (UniProt P16473). Nature of the assay: qHTS assay to identify small molecule agonists of the thyroid stimulating hormone receptor (TSHR) signaling pathway (AID 1224843; calls by dose curve; also: nearly all actives have a fitted effect of over 45% in size). The gist of the method:
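Compounds are titrated over 15 concentrations, in triplicate, onto TSHR-HEK293 cells seeded at 800/well. Plates sit 30 min at room temperature before cAMP-d2 and anti-cAMP cryptate are added; signal is read after a further hour.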

Assay [14] is described as follows: qHTS assay to identify small molecule agonists of the estrogen related receptor signaling pathway with the pleiotropic PPARgamma coactivator (PGC) from Tox21 10K library (AID 1224842). Also: nearly all actives have a fitted effect of over 15% in size. An outline of the steps:
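PGC/ERR reporter cells (NTP line) were seeded 2,000 per well, rested 6 h at 37 C/5% CO2, then pin-dosed with compounds in DMSO for 18 h at 37 C; luciferase read by One-Glo luminescence after 30 min at room temperature.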

Chain of Nuclear receptor subfamily 1 group I member 3 (Homo sapiens) (Q14994 whole entry, looked up): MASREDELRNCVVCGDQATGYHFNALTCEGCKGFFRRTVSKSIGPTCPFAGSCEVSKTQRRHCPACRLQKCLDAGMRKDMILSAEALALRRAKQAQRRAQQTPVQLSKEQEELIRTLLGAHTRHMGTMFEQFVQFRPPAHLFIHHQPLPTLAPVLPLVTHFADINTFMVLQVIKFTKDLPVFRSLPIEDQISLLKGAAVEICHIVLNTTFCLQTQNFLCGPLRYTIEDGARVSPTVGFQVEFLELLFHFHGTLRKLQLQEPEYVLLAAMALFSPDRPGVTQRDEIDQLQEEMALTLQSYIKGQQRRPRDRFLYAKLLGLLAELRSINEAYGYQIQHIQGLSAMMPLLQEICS
Chain of Thyrotropin receptor (Homo sapiens) (P16473 whole entry, looked up): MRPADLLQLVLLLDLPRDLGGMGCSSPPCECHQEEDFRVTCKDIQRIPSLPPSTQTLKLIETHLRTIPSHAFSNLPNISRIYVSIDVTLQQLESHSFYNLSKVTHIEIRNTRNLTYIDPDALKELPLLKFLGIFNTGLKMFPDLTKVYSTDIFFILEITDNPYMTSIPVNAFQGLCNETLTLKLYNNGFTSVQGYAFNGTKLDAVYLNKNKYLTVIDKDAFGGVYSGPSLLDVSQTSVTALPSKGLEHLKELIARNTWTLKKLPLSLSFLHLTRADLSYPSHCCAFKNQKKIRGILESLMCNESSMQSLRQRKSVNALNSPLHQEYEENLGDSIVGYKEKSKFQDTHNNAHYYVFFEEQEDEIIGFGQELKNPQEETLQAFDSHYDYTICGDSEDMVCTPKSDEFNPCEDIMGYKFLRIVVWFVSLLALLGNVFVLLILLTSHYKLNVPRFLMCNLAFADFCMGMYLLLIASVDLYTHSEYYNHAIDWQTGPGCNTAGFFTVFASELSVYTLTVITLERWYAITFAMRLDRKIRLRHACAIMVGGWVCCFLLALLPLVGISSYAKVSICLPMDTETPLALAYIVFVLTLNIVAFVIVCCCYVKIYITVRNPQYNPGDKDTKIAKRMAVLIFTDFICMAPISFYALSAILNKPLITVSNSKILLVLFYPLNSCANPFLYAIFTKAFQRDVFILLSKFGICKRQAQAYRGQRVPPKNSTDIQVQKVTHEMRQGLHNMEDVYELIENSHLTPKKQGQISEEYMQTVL
Chain of Luciferin 4-monooxygenase (Photinus pyralis) (P08659 whole entry, looked up): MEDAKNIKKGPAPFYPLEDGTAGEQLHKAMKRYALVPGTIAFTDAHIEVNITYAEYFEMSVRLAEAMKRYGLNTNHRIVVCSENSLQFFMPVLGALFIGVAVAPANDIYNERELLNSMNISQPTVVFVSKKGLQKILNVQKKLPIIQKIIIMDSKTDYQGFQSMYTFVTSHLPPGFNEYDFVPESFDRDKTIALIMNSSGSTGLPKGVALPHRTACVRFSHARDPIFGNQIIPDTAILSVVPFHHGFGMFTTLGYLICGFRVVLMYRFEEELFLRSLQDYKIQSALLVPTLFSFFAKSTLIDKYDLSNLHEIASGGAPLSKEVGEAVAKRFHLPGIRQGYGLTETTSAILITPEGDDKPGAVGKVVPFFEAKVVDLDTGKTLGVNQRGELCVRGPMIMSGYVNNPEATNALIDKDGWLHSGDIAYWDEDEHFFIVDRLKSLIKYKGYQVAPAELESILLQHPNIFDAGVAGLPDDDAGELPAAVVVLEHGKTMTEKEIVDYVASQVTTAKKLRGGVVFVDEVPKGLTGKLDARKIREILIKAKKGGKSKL

Take `CC(C)=CC1C(C(=O)OCc2cccc(Oc3ccccc3)c2)C1(C)C` (stereo not drawn): the Potency entry in [1], in assay [2], in assay [3], in assay [4], in [5] and in assay [6] was “inactive” throughout. For the same compound, the Potency result in assay [7], in assay [8], in assay [9], in [11] and in assay [12] was “inactive” each time. Moreover, the Potency in [10] is 4.86 µM (active) and 6.68 µM (active).
With `COc1ccc(C=O)cc1OC`, the Potency entry in assay [1], in [2], in assay [3], in [4], in assay [5] and in assay [6] was “inactive” throughout. In addition, the Potency entry in [7], in [8], in assay [9], in assay [10], in assay [11] and in [12] was “inactive” in each case.
As to `CC(C)(O)C#N`, the Potency result in [1], in assay [2], in [3], in assay [4], in [5] and in assay [6] was “inactive” throughout. Besides, the Potency result in assay [7], in assay [8], in assay [9], in assay [10], in [11] and in assay [13] was “inactive” throughout.
`O=NN(c1ccccc1)c1ccccc1`: the Potency entry in [1], in assay [2], in [3], in [4], in [5] and in assay [6] was “inactive” throughout. Also, the Potency result in assay [7], in assay [8], in [11] and in [13] was “inactive” throughout.
For `COP(=S)(OC)Oc1ccc(S(=O)(=O)N(C)C)cc1`, the Potency entry in [1], in assay [2], in [3], in assay [4], in assay [6] and in assay [7] was “inactive” throughout. Further, the Potency entry in assay [8], in assay [9], in [10], in assay [11], in assay [12] and in assay [14] was “inactive” each time. Besides, the Potency result in assay [13] is “inactive”.
For `COc1ccc(O)c(C(C)(C)C)c1`, the Potency result in assay [1], in assay [2], in assay [3], in assay [4], in [6] and in assay [7] was “inactive” throughout. Also, the Potency result in [8], in assay [9], in assay [10] and in assay [11] was “inactive” throughout.
Take `Clc1cccc(Cl)c1`: the Potency entry in assay [1], in [2], in assay [3], in [4], in [6] and in assay [7] was “inactive” each time. For the same compound, the Potency entry in [8], in assay [9], in assay [10], in assay [11] and in assay [12] was “inactive” each time.
Consider `COP(=S)(OC)SCn1nnc2ccccc2c1=O`, for which the Potency entry in [1], in assay [2], in [7], in assay [8], in assay [9] and in assay [11] was “inactive” each time. The Potency result in assay [14] and in [13] was “inactive” each time. The Potency is 60 µM (active) in assay [3]; 39.1 µM (active) and 39.9 µM (active) in assay [6]; 61.1 µM (active) in assay [12].
Take `CCC(=O)Nc1ccc(Cl)c(Cl)c1`: the Potency result in [1], in assay [2], in [3], in [4], in assay [6] and in assay [7] was “inactive” each time. For the same compound, the Potency entry in assay [8], in assay [9], in assay [10] and in assay [11] was “inactive” each time.
As for `N#Cc1c(Cl)c(Cl)c(Cl)c(C#N)c1Cl`, the Potency in assay [1] is 6.05 µM (active) and 4.9 µM (active); in assay [2], 37.8 µM (active) and 38.6 µM (active); in assay [3], 3 µM (active) and 3.06 µM (active); in assay [4], 847 nM (active) and 486 nM (active); in assay [7] it was 26.8 µM (active) and 24.3 µM (active); in assay [8], 15.1 µM (active) and 9.69 µM (active). Besides, the Potency in assay [9] is 5.34 µM (active) and 4.33 µM (active); in assay [11], 4.24 µM (active) and 6.11 µM (active). Further, the Potency entry in [6] and in assay [10] was “inactive” in each case.
For `CCCCCCCC[N+](C)(CCCCCCCC)CCCCCCCC`, the Potency was 346 nM (active) and 15.5 µM (active) and 6.16 µM (active) in assay [1]; 27.3 µM (active) and 61.2 µM (active) in assay [2]; 4.85 µM (active) and 9.7 µM (active) and 13.7 µM (active) in [3]; 17.2 µM (active) and 7.7 µM (active) and 48.6 µM (active) in assay [7]; 19.3 µM (active) and 13.7 µM (active) and 17.2 µM (active) in assay [8]; 17.2 µM (active) and 15.4 µM (active) in assay [9]. Further, the Potency in assay [11] is 9.67 µM (active) and 1.37 µM (active) and 13.7 µM (active). The Potency result in assay [6] and in assay [10] was “inactive” each time.
`C=C(C)C#N`: the Potency entry in [1], in assay [2], in [3], in assay [4], in assay [6] and in assay [7] was “inactive” each time. The Potency entry in assay [8], in assay [9], in assay [10] and in assay [11] was “inactive” in each case.
As to `CC1=C(C(=O)Nc2ccccc2)SCCO1`, the Potency result in [1], in assay [2], in assay [3], in assay [5], in [7] and in assay [8] was “inactive” in each case. Besides, the Potency result in assay [11], in assay [12] and in assay [13] was “inactive” throughout. The Potency is 15.6 µM (active) in assay [4]; 36.2 µM (active) and 44.8 µM (active) in [6].
On to `O=C1C(Cl)=C(Cl)C(=O)c2ccccc21`, for which the Potency in assay [1] is 12.3 µM (active) and 17.4 µM (active); in [2], 21.8 µM (active) and 24.3 µM (active); in [3], 21.8 µM (active) and 19.3 µM (active); in assay [5], 61.3 µM (active) and 54.5 µM (active); in assay [6], 5.66 µM (active) and 5.64 µM (active); in [12] it was 34.5 µM (active) and 19.3 µM (active). For the same compound, the Potency entry in [7], in assay [8] and in assay [11] was “inactive” in each case.
On to `CC1CC(=O)O1` (stereo not drawn), for which the Potency result in [1], in [2], in assay [3], in [4], in assay [6] and in [7] was “inactive” each time. Also, the Potency entry in assay [8] and in assay [11] was “inactive” each time.
As for `CN(C)c1ccccc1`, the Potency result in [1], in assay [2], in assay [3], in assay [4], in [5] and in assay [6] was “inactive” throughout. Also, the Potency result in [7], in [8], in assay [11] and in [12] was “inactive” each time.
In the case of `O=NN1CCOCC1`, the Potency result in assay [1], in assay [2], in [3], in assay [4], in assay [5] and in assay [6] was “inactive” in each case. For the same compound, the Potency entry in assay [7], in assay [8] and in [11] was “inactive” throughout.
As to `CC1(C)Cc2cccc(O)c2O1`, the Potency result in [1], in [2], in assay [3], in [4], in assay [6] and in [7] was “inactive” each time. Moreover, the Potency result in assay [8], in assay [9], in [10], in assay [11] and in assay [13] was “inactive” in each case.
As for `CC(C)CON=O`, the Potency entry in assay [1], in [2], in assay [3], in [4], in [6] and in assay [7] was “inactive” in each case. Further, the Potency entry in assay [8], in assay [9], in [10] and in assay [11] was “inactive” each time.
On to `CC(C)(C#N)N=NC(C)(C)C#N`, for which the Potency entry in assay [1], in assay [2], in assay [3], in assay [4], in [6] and in assay [7] was “inactive” each time. The Potency entry in [8], in [9], in [10] and in assay [11] was “inactive” in each case.
